Source: PubChem BioAssay AID1209 (Sanford-Burnham Center for Chemical Genomics, 2008)
Screen size: about 190,000 compounds; about 810 (0.43%) were called active. This excerpt belongs to a sample that is enriched for actives. Values without a mark were called inactive. Rule as the data show it: active = inhibition above about 50%; inactive = the rest.

molecular target: Mannose-6-phosphate isomerase (Homo sapiens) (UniProt P34949); experiment: inhibitors of human PMI, primary screen, biochemical, fluorescence intensity, coupled assay (AID 1209); conditions: purified PMI enzyme, at 20 µM, stronger effect = higher value;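 also: plate controls were DMSO vehicle for no effect and wells lacking substrate for full effect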
Sequence (P34949 whole entry, looked up): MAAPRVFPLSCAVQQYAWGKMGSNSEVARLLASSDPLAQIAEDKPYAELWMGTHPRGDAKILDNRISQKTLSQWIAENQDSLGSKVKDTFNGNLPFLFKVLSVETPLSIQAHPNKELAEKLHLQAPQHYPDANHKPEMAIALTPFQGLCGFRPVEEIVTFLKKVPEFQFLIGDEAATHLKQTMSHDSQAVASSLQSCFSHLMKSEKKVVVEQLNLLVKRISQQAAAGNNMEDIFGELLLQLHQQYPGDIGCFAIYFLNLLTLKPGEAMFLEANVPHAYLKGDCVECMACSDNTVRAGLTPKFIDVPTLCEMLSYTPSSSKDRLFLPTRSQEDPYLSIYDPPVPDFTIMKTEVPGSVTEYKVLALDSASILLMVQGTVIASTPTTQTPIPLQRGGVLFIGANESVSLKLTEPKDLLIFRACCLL

| SMILES | inhibition |
| --- | --- |
| Cc1ccc(C(=O)Nc2ccccc2OC(F)F)cc1 | -0.1% |
| CC(=O)N1N=C(c2cccc(Cl)c2)OC1c1cccc([N+](=O)[O-])c1 (centres undefined) | 10.4% |
| COCCN(CCOC)S(=O)(=O)c1ccc(C(=O)Nc2nnc(COC)o2)cc1 | -8.8% |
| COc1ccc(-c2nnn(CC#N)n2)cc1OC | -3.6% |
| CN(CCC1CCOCC1)C(=O)CC1C(=O)NCCN1C/C=C/c1ccccc1 (centres undefined) | 5.6% |
| CCCC(c1c(C)n(C)n(-c2ccccc2)c1=O)c1c(C)n(C)n(-c2ccccc2)c1=O | 3.4% |
| CC(C)(CO)NC(=O)CC1C(=O)NCCN1CC(c1ccccc1)c1ccccc1 (centres undefined) | -1.4% |
| COc1cc(OC)c(Cl)cc1N | 9.7% |
| CC(C)c1nc(SCC(=O)c2ccccc2)c2c(=O)n(C)c(=O)n(C)c2n1 | 5.8% |
| CCOc1cc(-c2nc(C)c(C(C)=O)n2O)ccc1OCC(=O)Nc1ccc(F)cc1 | -3.7% |
| C/C(CC(=O)N1CCN(C=O)CC1)=N\NC(=O)c1ccc(Cl)cc1 | -0.6% |
| CCN(CC)CCn1c(=N)n(CC(O)c2ccc(OC)c(OC)c2)c2ccccc21 (centres undefined) | -0.3% |
| COc1ccc(S(=O)(=O)N2CCOCC2)cc1NC(=O)CN1CCCCCC1 | -4.3% |
| Cc1cccc(C(=O)Nc2ncc(CN3CCOCC3)s2)c1 | 4.7% |
| COc1cc(/C=C2\CC/C(=C\c3cc(OC)c(O)c(OC)c3)C2=O)cc(OC)c1O | 59.3% (active) |
| Cc1ccc(-c2nc(N)sc2C)cc1 | -11% |
| CCOc1ccccc1NC(=O)c1ccc(NC(=O)c2ccco2)cc1 | -12.3% |
| Nn1c(SCC(=O)Nc2ccc3c(c2)OCO3)nnc1C1CC1 | 5.7% |
| Cc1noc(NS(=O)(=O)c2ccc(NC(=O)C34CC5CC(C3)CC(n3cnc(Br)n3)(C5)C4)cc2)c1C | 0.3% |
| CCO/N=C(\C)c1c(O)c(CC)c(-c2ccccc2)n(-c2ccccc2)c1=O | 9.9% |
| CC(C)CC(C(=O)NC1CCCCC1)N(Cc1cccs1)C(=O)c1snc(C(N)=O)c1N (centres undefined) | 101% (active) |
| COCCCn1c(=NC(=O)c2ccc3c(c2)OCO3)c(C#N)cc2c(=O)n3cccc(C)c3nc21 | 1.8% |
| S=C(Nc1ccccc1)Nn1cnnc1 | 48.4% |
| Cc1ccc(OC(=O)c2cccc(C(=O)Oc3ccc(C)cn3)n2)nc1 | 51.5% (active) |
| CC(OC(=O)c1cccnc1Cl)C(=O)Nc1ccc2c(c1)OCCO2 (centres undefined) | -6.6% |

| SMILES | inhibition |
| --- | --- |
| Cc1ccc(/C=C(/C#N)C(=O)NC(=O)Oc2ccccc2)cc1 | 4.9% |
| COc1cc(CC(=O)OCC(=O)Nc2cc([N+](=O)[O-])ccc2F)cc(OC)c1OC | 2.7% |
| NC(=O)N/N=C/c1ccccc1OCC(=O)NCc1ccccc1 | 1.8% |
| Cc1ccc(C(=O)c2c(NC(=O)c3ccccc3)sc(C)c2C)cc1 | 59.8% (active) |
| Cc1cc(C)c2nc3s/c(=C/c4ccc5c(c4)n(C)c(=O)n5C)c(=O)n3c2c1 | 37.9% |
| Cc1nccn1CC(=O)N/N=C/c1ccc(O)c(O)c1 | 64.4% (active) |
| O=c1cc(-c2ccc(O)c(O)c2)oc2cc(O)c(C3OC(CO)C(O)C(O)C3O)c(O)c12 (centres undefined) | 45.4% |
| COc1ccccc1/C=N/NC(=O)COCC(=O)N/N=C/c1ccccc1OC | 12.7% |
| COc1ccc(S(=O)(=O)Nc2ccc(O)c(Sc3ncn[nH]3)c2)cc1 | 10.6% |
| Clc1ccccc1-c1nnc2sc(-c3ccc4c(c3)OCO4)nn12 | 50.8% (active) |
| CC(C)(C)c1ccccc1OCCCCCn1ccnc1 | 14% |
| COc1cccc(NC(=O)c2ccc(-c3ccccc3[N+](=O)[O-])o2)c1 | -13.3% |
| COc1cc(OC)cc(C(=O)NC(=S)Nc2cccnc2)c1 | 13.1% |
| CC(C)C(=O)NCCc1nc2ccccc2n1CCOc1ccccc1 | -1.6% |
| COc1ccc(/C=N/NC(=S)Nc2ccccc2[N+](=O)[O-])cc1O | 9% |
| C/C(=N/NC(=O)c1ccncc1)c1c[nH]c2ccccc12 | -0.2% |
| Cc1ccc(OCC(O)Cn2c(=N)n(CCN3CCOCC3)c3ccccc32)cc1 (centres undefined) | -3.6% |
| CCn1c(COc2c(C)cccc2C)nnc1SCC(=O)N1CCN(c2ccccc2)CC1 | 8.2% |
| CCOC(=O)Cc1csc(NC(=O)C(C)(C)CC)n1 | -7.2% |
| Cc1cc(C)c2[nH]c(=O)c(CN(CC3CCCO3)C(=S)Nc3ccccc3)cc2c1 (centres undefined) | 28.3% |
| CCn1c(C)c(CS(=O)(=O)c2ccccc2)[nH]c1=O | 85.5% (active) |
| Cc1nc(SCC(=O)c2ccccc2)n[nH]1 | 65.9% (active) |
| O=C(CCCc1nc2ccccc2s1)Nc1ccccc1 | -15.5% |
| O=C(COc1ccccc1[N+](=O)[O-])N/N=C/c1ccc(O)c([N+](=O)[O-])c1 | -10.2% |
| COc1ccc(/C=N\NC(=O)COc2ccc(C(C)(C)C)cc2)cc1Cn1nc(C)cc1C | -2.3% |

| SMILES | inhibition |
| --- | --- |
| CCn1c(SCC(=O)Nc2cc(C)on2)nc2c(c1=O)SC(C)C2 (centres undefined) | 8.4% |
| Cc1onc(-c2ccccc2Cl)c1C(=O)NC(=S)NCCc1ccccc1 | 11.7% |
| O=C(CCN1CCN(c2ccccc2F)CC1)Nc1ccccc1F | -9.9% |
| CCn1cc(C2=NCCO2)c2ccccc21 | 0.2% |
| CCN1CCN(S(=O)(=O)c2cc(OCC(=O)NC3CCCCC3)c(C)cc2Cl)CC1 | 11.7% |
| CCSc1c(-c2ccccc2)nc2c(C)cccc2c1C(=O)O | 4.5% |
| OCc1ccccc1N=c1ssnc1Cl | 78.3% (active) |
| Cc1ccc[n+](CC(=O)c2ccc(NC(=O)c3ccccc3)cc2)c1 | -10.6% |
| CC(C)(C)NC(=O)Nc1ccc2nccnc2c1 | 4.4% |
| CCCCn1c(SCC(=O)NCc2cccs2)nc2c1c(=O)n(C)c(=O)n2C | 9% |
| COC(=O)c1c(NC(=O)c2cccnc2)sc(C)c1C | -4.9% |
| Cc1cccc(C)c1NC(=O)C1(N(Cc2ccco2)C(=O)Cn2nnnc2N)CCCCC1 | 4.1% |
| Cc1cccc2cc3c(nc12)SC(=NCC1CCCO1)N(Cc1ccco1)C3 (centres undefined) | 7.4% |
| COc1nc(/C(N)=N/O)nc(N2CCCCC2)n1 | 66.9% (active) |
| CN=C(c1ccco1)n1c(=S)nc(-c2ccco2)n(C)c1=S | 51.4% (active) |
| COc1ccc(-c2[nH]c3ccccc3c2SCCNC(=O)c2ccccc2)cc1 | 7.4% |
| C/C(=C\C(=O)O)C(=O)Nc1nccs1 | -3.3% |
| Cc1cc(C)n(-c2ccc([N+](=O)[O-])cc2)n1 | 7% |
| COc1ccc(Nc2nc3[nH]c(=O)cc(O)c3s2)cc1 | 50.2% (active) |
| Cc1cc(N)n(-c2ccccc2C)n1 | 11.2% |
| COc1cc2c(C#N)c(N3CCc4ccccc4C3)nc(N)c2c(N)n1 | 64.3% (active) |
| O=C(CSc1nc(-c2ccccc2)nc2ccccc12)Nc1cccc(C(=O)O)c1 | 20.6% |
| COc1ccc(N/C=C2/CCCCC2=O)cc1 | 18.1% |
| COC(=O)c1ccc(C)c(NC(=O)CCc2ccc(OC)cc2)c1 | 11.9% |
| CC(C)NC(=O)c1onc(CSc2ccc(F)cc2)c1C(=O)O | -5.1% |

| SMILES | inhibition |
| --- | --- |
| CC1(c2ccc([N+](=O)[O-])cc2)CC(C)(C)N(C(=O)c2ccccc2)c2ccccc21 (centres undefined) | 15.2% |
| Cc1cc(C)cc(NC(=S)N2CCN(c3ccc(F)cc3)CC2)c1 | 10% |
| COc1ccc(/C=N/Nc2cc(OC)ncn2)cc1 | 14.3% |
| COCCn1c(SCCN2CCCCC2)nc2ccccc2c1=O | 3.5% |
| O=c1[nH]nc(CNc2ccc(Cl)cc2Cl)c2ccccc12 | -11.9% |
| Cc1ccc(C)c(NC(=O)CSc2ccc(-c3ccco3)nn2)c1 | 8.2% |
| COC(=O)c1ccccc1NC(=S)N1CCN(c2ccccn2)CC1 | 7.2% |
| NC1=Nc2cccc3cccc1c23 | 12.8% |
| Cc1ccccc1NC(=O)C1c2cccc[n+]2CC(=O)N1c1c(C)cccc1C (centres undefined) | 91.6% (active) |
| CC(=O)Nc1ccc(C(=S)NCc2ccco2)cc1 | 9.7% |
| CCOC(=O)C1CCN(C(=O)COc2ccc(Cl)cc2)CC1 | 0.2% |
| O=c1c(O[C@@H]2O[C@H](CO)[C@H](O)[C@H](O)[C@H]2O)c(-c2ccc(O)c(O)c2)oc2cc(O)cc(O)c12 | 61.3% (active) |
| O=S(=O)(c1ccc(NC(=S)NCc2ccco2)cc1)N1CCCC1 | 8.9% |
| Nc1[nH]c(=S)[nH]c(=O)c1-c1ccccc1 | 21.9% |
| CCCCn1c(-c2sccc2C)n[nH]c1=S | 8.1% |
| O=C(CCc1ccc(S(=O)(=O)N2CCOCC2)cc1)N/N=C/c1ccc(F)cc1F | 4.8% |
| CCCCCCC1CC(=O)NC(=S)N1 (centres undefined) | 4.8% |
| CCc1nnc(NC(=O)c2ccc(S(=O)(=O)N3CCN(Cc4ccccc4)CC3)cc2)s1 | -1.5% |
| CCOC(=O)C1=C(C)Nc2ccccc2N=C1NC(=O)Cc1ccc(Br)cc1 | 18.8% |
| Cc1ccc(S(=O)(=O)Nc2ccc(O)c(Sc3ncn[nH]3)c2)cc1 | 15.2% |
| Oc1ccc(CNc2ccccc2F)c2cccnc12 | 45.3% |
| Oc1ccccc1C(=S)N1CCN(c2cccc(Cl)c2)CC1 | 22.1% |
| CCC(=O)Nc1ccc(OCc2nc3ccccc3s2)cc1 | 25% |
| CCc1nn(C(C)C(=O)N2CCN(Cc3ccccc3)CC2)c(=O)c2cc3occc3n12 (centres undefined) | 16.5% |
